Test results from PubChem BioAssay (NCI).
This is part of a sample that, as a whole, favours compounds with a hit. Of some 83,000 tested, about 20% had one in any assay.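 Activity criterion: percent growth below 10, measured after cells in 96-well plates were exposed to a single compound concentration for 48 hours.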 A number with no mark means an inactive call. Calls of active or inactive are those of the source.

Tests used:
Test in all cases: NCI-60 one-dose screen, 48 h (100 = growth as untreated, 0 = no growth, -100 = all killed)
Conditions in all cases: 10 µM unless noted
[1] = system: SK-MEL-2 melanoma
[2] = system: EKVX NSCLC
[3] = system: SN12C renal
[4] = system: UO-31 renal
[5] = system: TK-10 renal
[6] = system: ACHN renal
[7] = system: CAKI-1 renal
[8] = system: A498 renal
[9] = system: CCRF-CEM leukemia
[10] = system: MOLT-4 leukemia
[11] = system: RPMI-8226 leukemia
[12] = system: OVCAR-8 ovarian
[13] = system: OVCAR-5 ovarian
[14] = system: OVCAR-4 ovarian
[15] = system: SK-OV-3 ovarian
[16] = system: IGROV1 ovarian
[17] = system: OVCAR-3 ovarian
[18] = system: HS 578T breast
[19] = system: NCI/ADR-RES ovarian

Structure (SMILES)	growth [1]	growth [2]	growth [3]	growth [4]	growth [5]	growth [6]	growth [7]	growth [8]	growth [9]	growth [10]	growth [11]	growth [12]	growth [13]	growth [14]	growth [15]	growth [16]	growth [17]	growth [18]	growth [19]
O=C(Cc1ccc(F)c(Cl)c1)Nc1cc(C2(C(F)(F)F)CC2)nn1Cc1ccccc1	18.9%	68.1%	49.3%	42.4%	81%	35.9%	10.1%	-2.62% (active)	15%	93%	75.8%	25.3%	91.4%	75%	-13.1% (active)	62.2%	63.4%	26.2%	56.9%
COc1ccc(-c2nn(C(=O)c3cc(OC)c(OC)c(OC)c3)c3cc(N)ccc23)cc1	55.8%	30.8%	22.9%	23.7%	60.8%	11.4%	46.2%	-8.28% (active)	17%	13.7%	21.7%	15.9%	39.2%	58.1%	31.5%	23.9%	0.527% (active)	35%	15.6%
CN1CCN(c2ccc(-c3cc4c(Nc5ccc(F)c(Cl)c5)ncnn4c3)cc2)CC1	103%	83.5%	70.1%	82.7%	73.6%	44%	66.8%	61.9%	28.9%	34.2%	13.1%	70.4%	95.2%	71.2%	92.7%	49.5%	77%	75.2%	72.5%
COc1ccc(/C=C/c2c(C(=O)/C=C/c3ccc(C(F)(F)F)cc3)c(C)nc3ccccc23)cc1	-12.1% (active)	-18.7% (active)	-42.9% (active)	-87.7% (active)	-14% (active)	-94.3% (active)	-38% (active)	-66.3% (active)	7.64% (active)	6.21% (active)	-25.7% (active)	9.68% (active)	-33.6% (active)	-6.41% (active)	27.3%	-57.2% (active)	-71% (active)	1.9% (active)	2.01% (active)
COc1cc(C(=O)c2cc(C)c3[nH]c4ccc(O)cc4c3c2C)cc(OC)c1OC	62.3%	35.9%	25%	22.2%	93.3%	24.3%	24.5%	-12.7% (active)	15.5%	15.1%	8.34% (active)	27.3%	38.9%	48.3%	46.5%	12.1%	-45% (active)	38.1%	8.01% (active)
COc1cc(/C=C/c2c(C(C)=O)c(C)nc3ccccc23)cc(OC)c1OC	47.9%	52.4%	35.3%	36.7%	78.8%	37.6%	24.7%	-23.8% (active)	21.3%	33.6%	23.6%	52.6%	61.3%	52.7%	36.6%	32%	15.1%	-16.7% (active)	23.1%
O=CN1N=C(c2ccc(Nc3ccnc4cc(Cl)ccc34)cc2)CC1c1ccccc1 (centres undefined)	32.6%	46.2%	53.8%	24.1%	59.7%	33.4%	38.2%	21.2%	15%	13.8%	17.2%	51.8%	84.1%	39%	41.3%	50.2%	14.6%	47.5%	7.22% (active)
C[C@]12CC[C@@H]3c4cc(OC(F)F)c(OS(N)(=O)=O)cc4CC[C@H]3[C@@H]1CC[C@@H]2OS(N)(=O)=O	36.1%	19%	42%	42.9%	100%	40.6%	39.1%	94.8%	22.9%	20.6%	39.3%	46.2%	94.9%	76.1%	44.7%	47.6%	16.2%	5.84% (active)	11.3%
CCOC(=O)/C(C#N)=C\Nc1ccc2ncnc(Nc3ccc(Cl)cc3Cl)c2c1	110%	41.7%	89.5%	42%	44.2%	62.9%	39%	48.7%	70.9%	58.8%	79.5%	87%	82.2%	95.1%	97%	55%	67.6%	75.5%	85.4%
COc1nc2ccccc2cc1-c1nc2c(cnn2-c2ccc(Br)cc2)c(=O)[nH]1	24.3%	42.4%	33.2%	27.1%	40.6%	35.4%	29.4%	8.46% (active)	13.7%	47.7%	20.7%	27.7%	44.1%	57.3%	15.1%	41.8%	-34.2% (active)	23%	4.99% (active)
Cc1cc2nc3ccc(N=Nc4ccc(N(C)C)cc4)cc3n(-c3ccccc3)c-2cc1=N	-94.6% (active)	-94.6% (active)	-52.8% (active)	-91.2% (active)	-82.2% (active)	-92% (active)	-96.5% (active)	-46.9% (active)	-47.3% (active)	0.81% (active)	-63.5% (active)	-22% (active)	-78.5% (active)	-93.2% (active)	-78% (active)	-88.8% (active)	-85% (active)	-25.3% (active)	4.97% (active)
COc1cc(CCCO)c(OC)c(OC)c1OC	118%	105%	99.6%	90.4%	109%	106%	92.3%	83.6%	108%	110%	112%	107%	103%	102%	107%	109%	111%	102%	104%
NS(=O)(=O)c1ccc(-n2nc(-c3ccc(Cl)cc3)c3ccccc3c2=O)cc1	110%	82.5%	93.4%	52.6%	152%	94.8%	95.9%	123%	70.3%	59.5%	84.6%	96.9%	93.7%	93.7%	96.9%	75.5%	108%	88.7%	86.2%
Cc1nc(S(=O)(=O)c2ccccc2)c(S(=O)(=O)Cc2ccc([N+](=O)[O-])cc2)o1	89.2%	104%	89.9%	72.5%	105%	87.6%	95.6%	81.8%	82.8%	90.7%	82.6%	100%	86.5%	93.1%	99.1%	95.8%	83.9%	87.6%	104%
CCCSc1nc2ccc(C)cc2cc1/C=[N+](\[O-])c1ccccc1	68.8%	80.6%	26.1%	44.7%	89.5%	49.2%	70.5%	74.6%	11.2%	27.2%	17.1%	12.4%	74.3%	55%	75.1%	44.4%	-12% (active)	48.6%	7.89% (active)
Oc1ccc(CCl)c2cccnc12	81.2%	51.6%	77%	45.3%	104%	64.1%	88.8%	101%	31.8%	82.6%	57.4%	73.8%	88.4%	24.6%	87.9%	78.8%	10.8%	79.7%	28.8%
